The record followed here is PubChem BioAssay (NCI).

Compounds without any hit were thinned out: in the full panel of roughly 83,000, 20% have a hit.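 The test compound was applied at a single concentration to cells in 96-well plates for 48 hours, and percent growth was recorded.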 A number with no mark means an inactive call. Calls of active or inactive are those of the source. The calls were made as follows: active = growth percent below 10; inactive = the rest.

The assay deals with HL-60(TB) leukemia. As to the kind of experiment: NCI-60 one-dose screen, 48 h (100 = growth as untreated, 0 = no growth, -100 = all killed). The settings on record: 10 µM unless noted.
`C#Cc1ccc(-n2c(/C=C/c3ccc4ccccc4c3)nc3ncccc3c2=O)cc1`: the growth is -2.99% (active).
As for `COc1ccc2cc(C(C)C(=O)Nc3ccc(-c4n[nH]c(=S)n4C4CCCCC4)cc3)ccc2c1` (stereo not given), the growth is 73.6%.
Regarding `COc1cc(C#N)cc(OC)c1OCCN(CCOc1c(OC)cc(C#N)cc1OC)S(=O)(=O)c1ccc(C)cc1`, the growth is 102%.
Regarding `Cc1ccccc1-n1c(C)nc2cc(NC(=O)c3ccc(Cl)cc3)ccc2c1=O`, the growth was 64.5%.
Regarding `N#Cc1c(-c2ccc(F)cc2)cc(-c2cccc(Cl)c2)[nH]c1=O`, the growth is 84.9%.
As for `Brc1ccc2[nH]cc(-c3nc(-c4c[nH]c5ncccc45)cs3)c2c1`, the growth was 32.7%.
For the compound `O=C1OC(Cc2ccccc2)C1c1ccccc1` (stereo not given), the growth is 84.7%.
As for `O=[N+]([O-])c1cc([N+](=O)[O-])c(N2CCCC2)cc1NN=C(c1ccc(O)cc1)c1ccc(O)cc1`, the figure is 122%; as for `CC(=O)c1nn(-c2ccccc2)/c(=N/N=Cc2cn(-c3ccccc3)nc2-c2cc3ccccc3oc2=O)s1`, 102%; as for `N#Cc1c(-c2ccccc2)cc(-c2ccc(Nc3nc(Nc4ccc(F)cc4)nc(Nc4ccc(F)cc4)n3)cc2)nc1N`, 14.2%.
In the case of `CCSCC1CC(O)(c2ccccc2)C(c2ccccc2)C(c2ccc(F)cc2)O1` (stereo not given), the growth is -12.5% (active).
For `CC(=Nc1ccc(N(C)C)cc1)c1ccccc1`, the growth is 26.1%.
For the compound `Oc1cccc2c1NCCC2`, the growth is 7.84% (active).
`Cc1ccc(Cc2ccc(C)cc2)cc1`: the growth was 95.9%.
Turning to `Clc1ccc(Cl)c(N=Cc2ccc3c(c2)OCO3)c1`, the growth was 102%.
Next, `c1cc2[nH]ncc2cc1-c1nc2ccc3[nH]ncc3c2c2c1CCC2`: -4.44% (active); `CCOC(=O)c1cc(C(=O)c2cc(OC)cc(OC)c2)n2ccccc12`: -13.9% (active); `COc1c(B(O)O)cc(C)cc1-c1nc2ccc3[nH]ncc3c2c2c1CCCC2`: 13.3%.
With `Clc1ccccc1[C@@H]1C[C@@H]2Cc3cc(Br)c4ccccc4c3N1O2`, the growth was 7.98% (active).
As for `C=C(CNCCO)[C@@H]1CC[C@]2(CO)CC[C@]3(C)[C@H](CC[C@@H]4[C@@]5(C)CCC(NCCO)C(C)(C)[C@@H]5CC[C@]43C)[C@@H]12` (stereo not given in full), the figure is 66.2%; as for `CC(=O)OC[Si](C)(C)c1ccccc1`, 100%; as for `COc1ccc(/C=C2\Oc3cc(OCCN4CCCC4)ccc3C2=O)c(OC)c1`, 75.6%.
On to `COc1cccc(/C=N/N=C(N)N)c1`, for which the growth was 122%.
Take `COc1ccc(C(O)c2cc3c(N)c(C(=O)Nc4cccc(OC)c4)sc3nc2C)cc1` (stereo not given): the growth was -55.9% (active).
As for `COc1ccc2nc3cc(Cl)ccc3c(NCCNc3c4ccc(Cl)cc4nc4ccc(OC)cc34)c2c1`, the growth is -75% (active).
With `Oc1[nH]c2ccccc2c1/C=c1/cc2c(c(-c3ccc(C(F)(F)F)cc3)n1)=Nc1ccccc1-2`, the growth was 19.2%.
Take `COc1ccc(-c2nc3sc(C4CC4)nn3c2/C=C2/C(=O)Nc3ccc(OC)cc32)cc1`: the growth is 97%.
Next, `COc1ccc2cc(C(C)C(=O)Nc3ccc(S(=O)(=O)Nc4cc(C)on4)cc3)ccc2c1` (stereo not given): 143%; `NC(=S)N/N=C\c1nccc2c(C(F)(F)C(F)(F)C(F)(F)F)cccc12`: -49.4% (active); `Fc1ccccc1Nc1n[nH]c(=S)s1`: 112%.
As for `CC[C@H](CC[C@@H](C)[C@H]1CC[C@H]2[C@@H]3/C(=C/c4cccnc4)C(=O)C4=CC(=O)CC[C@]4(C)[C@H]3CC[C@]12C)C(C)C`, the figure is 64.6%; as for `CC(=O)C(=Cc1ccc(C=C(C(C)=O)C(C)=O)cc1)C(C)=O`, 7.08% (active); as for `COc1ccc2c(c1)c(-c1nn3cc(-c4cccs4)nc3s1)cn2C`, 82.7%.
Regarding `COc1ccc(Nc2cnc3cc(NS(=O)(=O)c4ccc(C)cc4)ccc3n2)cc1`, the growth is 70%.
Next, `CN(C)c1ccc([C@@H](C(=O)Nc2cccc([N+](=O)[O-])c2)N(C(=O)c2cc3ccccc3[nH]2)c2cccc([N+](=O)[O-])c2)cc1`: 97.8%; `COc1ccc(C2C(C#N)=C(N)Oc3c2sc2c(C)cccc32)cc1` (stereo not given): -13.9% (active).
As for `CCOc1ccncc1[N+](=O)[O-]`, the growth was 103%.
As for `N#C/C(=C\C=C\c1ccc(-c2cc(Cl)ccc2Cl)o1)c1nc2ccccc2s1`, the growth was 97.7%.
As to `COc1cc(-c2cc(-c3ccc(Nc4nc(Nc5ccc(Cl)cc5)nc(Nc5ccc(Cl)cc5)n4)cc3)no2)cc(OC)c1OC`, the growth was -68.2% (active).
Next, `S=C1SCN(Cc2ccccc2)CN1Cc1ccccc1`: 16.5%.
